From PubChem BioAssay
Only some compounds are listed: those with a hit (about 3.4% of all), similar ones and a draw of the others.
MITF act = activators of MITF-driven TRPM1 promoter reporter, primary screen, cell-based, SK-MEL-5, luciferase, single point; SK-MEL-5 TRPM1-promoter luciferase, 24 h; % of positive control, neutral wells = 0; 300,000 compounds, 0.75% hits; activation, % at 12.5 µM;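 active = mean activation of at least 80% with every replicate also reaching 80%; inconclusive = mean reaches 80% but some replicate falls short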
esBAF inh = Bmi1 luciferase reporter increase in mESCs, primary screen, esBAF inhibitor project, mouse ES cells, Bmi1 luciferase knock-in, single point; 24 h; 100% = twice the neutral-well signal; reporter increase, % at 12.5 µM; AID 602393, 2012; 350,000 compounds, 2% hits; in the data active = activation above about 40%; inconclusive = no clear call, values can overlap the other calls;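 note: a rise in the Bmi1 reporter signal indicates esBAF inhibition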
miR-122 sensor = miR-122 Renilla sensor signal increase in Huh7, primary screen, miR-122 inhibitor project, cell-based, single point, plate reader. Huh7 miR-122 Renilla luciferase sensor, 48 h; neutral wells = 0, positive control = 100. 340,000 compounds, 0.3% hits. activation (reporter increase), % at 12.5 µM;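 active = mean replicate activation score at least 90 and every replicate individually at or above 90; inconclusive = only one of the two criteria met; inactive = neither criterion met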;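 note: higher luciferase means less miR-122 activity so hits act as miR-122 inhibitors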
HIV Env fusion = inhibitors of HIV-1 Env-driven cell-cell fusion, primary screen, HeLa-JRFL effector, CEM21 target cells, luciferase; AID 651610, 2012; 360,000 compounds, 1.1% hits; inhibition, % at 12.3 µM;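 active = mean replicate inhibition score of at least 50 and every replicate individually at or above 50; inconclusive = only one of the two criteria met; inactive = mean below 50 and not all replicates reaching 50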
Wnt act = Wnt/beta-catenin pathway activators, primary screen, cell-based, plate reader, single point; activation, % at 9.35 µM; Wnt/beta-catenin reporter cell assay, activator; 300,000 compounds, 1.2% hits; in the data active = activation above about 30%, passing the limit was not always enough; inconclusive = no clear call, values can overlap the other calls
miR-27b select = miR-27b levels after miR-122 inhibitor treatment, dose response, selectivity assay for miR-122 inhibitor project, cell-based, Huh7, RT-qPCR, dry powder. 35 tested, under 10 active. relative miR-27b level (unnormalised ratio), ratio at 35 µM. shares compounds with miR-122 sensor. AID 687039, 2013. Huh7 miR-27b levels, qRT-PCR, 48 h;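 active = compounds lowering miR-27b whose fitted half-maximal dose is at most twice their top tested dose; inconclusive = flat curve with moderate drop, or poor fit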
esBAF Ring1 qPCR = Ring1 mRNA increase in mouse ESCs, confirmation, esBAF inhibitor project, cell-based, mouse ESC, RT-qPCR, cherry-pick; 550 tested, under 10 active; shares compounds with esBAF inh; fold change at 33 µM; mouse ESC E14, Ring1 mRNA RT-qPCR fold change;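 active = Ring1 gene expression raised more than 2-fold over untreated cells in both replicates at either tested dose; inconclusive = only one replicate above 2-fold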;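 note: Ring1 transcript normalised to actin housekeeping signal by TaqMan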
Fgf4 repress = Fgf4 mRNA decrease in mouse ESCs, confirmation, esBAF inhibitor project, cell-based, mouse ESC, RT-qPCR, cherry-pick; shares compounds with esBAF inh; mouse ESC E14, Fgf4 mRNA qPCR fold change; active compounds read low; Fgf4 expression fold change at 33 µM; 550 compounds, 4% hits; AID 743177, 2013;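 active = Fgf4 expression under 0.8 fold of control in both repeat measurements at one or both tested doses; inconclusive = under 0.8 fold in just a single repeat measurement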;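 note: Fgf4 transcript normalised to actin in duplex TaqMan qPCR; cells exposed to compound for 24 h before lysis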
Bmi1 derepress = esBAF inhibition via Bmi1 de-repression, confirmation, cell-based, RT-qPCR, mouse ESC, single point, cherry-pick; 550 tested, under 10 active; fold change at 33 µM; shares compounds with esBAF inh; mouse ESE14 ES cells, Bmi1 mRNA qPCR fold; active compounds read high;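 active = Bmi1 expression fold change above 6 at either tested concentration, seen in replicate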;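 note: higher fold means more Bmi1 de-repression and stronger esBAF inhibition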
A549 cytotox = A549 cell cytotoxicity, cytotoxicity control, plate reader, single point, cherry-pick | shares compounds with esBAF inh | 550 tested, under 10 active | cell viability change % (negative = cytotoxic), % at 25 µM, hits read low | AID 743188, 2013; call rule not given here
HepG2 cytotox SP = HepG2 cell cytotoxicity, cytotoxicity control, plate reader, single point, cherry-pick | shares compounds with esBAF inh | active compounds read low | activity change, negative = inhibition, % at 25 µM | 550 compounds, 4% hits | AID 743189, 2013; in the data active = activity change below about -50%
HEK293 tox SP = HEK293 cell cytotoxicity, cytotoxicity control, plate reader, single point, cherry-pick; activity change, negative = inhibition, % at 25 µM, hits read low; shares compounds with esBAF inh; 550 compounds, 3% hits; in the data active = activity change below about -38%, passing the limit was not always enough
Large screens that a line does not name were inactive (follow-up assays come after a bar, where shown).

CN(C)c1ccc(N=Nc2ccccc2C(=O)OCC(=O)Nc2ccccc2C(F)(F)F)cc1	esBAF inh 53.5 | esBAF Ring1 qPCR inactive | Fgf4 repress inactive | Bmi1 derepress inactive | A549 cytotox inactive | HepG2 cytotox SP inactive | HEK293 tox SP inactive
COc1ccc(NC(=O)CSc2nc(O)cc(=O)n2-c2ccccc2)cc1	none
Cc1cc(C)c(S(=O)(=O)NC(C)C)c(C)c1-n1cnnn1	miR-122 sensor 91.2 | miR-27b select inactive
O=S(=O)(c1ccc2c(c1)OCCO2)N1CCC(c2nc3ccccc3[nH]2)CC1	none (no result: esBAF inh, miR-122 sensor, Wnt act)
CC(=O)Nc1ccc2c(c1)C(=O)N(C)[C@H]1CC[C@H](CC(=O)NCc3ccc4c(c3)OCO4)O[C@H]1CO2	none (no result: MITF act, Wnt act)
Cc1ccc(C(=O)C2Oc3ccccc3C3CC(c4ccc(C)cc4)=NN23)cc1 (stereo unspecified)	miR-122 sensor 151.8 (no result: esBAF inh) | miR-27b select inactive
COc1ccc(S(=O)(=O)Nc2ccc(OC(F)F)cc2)c2cccnc12	none (no result: MITF act, esBAF inh, miR-122 sensor, HIV Env fusion, Wnt act) | miR-27b select inactive
C[C@@H]1CN([C@H](C)CO)C(=O)c2cccc(NC(=O)Nc3ccc4c(c3)OCO4)c2O[C@H]1CN(C)C(=O)Nc1cccc2ccccc12	none (no result: MITF act, Wnt act)
O=C(CNC(=O)c1ccccc1F)Nc1ccc2c(c1)OCO2	esBAF inh 62.1 (no result: miR-122 sensor) | esBAF Ring1 qPCR inactive | Fgf4 repress inactive | Bmi1 derepress inactive | A549 cytotox inactive | HepG2 cytotox SP inactive | HEK293 tox SP inactive
COc1ccc(S(=O)(=O)NCCN2CCOCC2)c2ccccc12	miR-122 sensor inconclusive (no result: HIV Env fusion, Wnt act) | miR-27b select inactive
C[C@@H]1CN([C@H](C)CO)C(=O)Cc2cc(NC(=O)Nc3ccc4c(c3)OCO4)ccc2O[C@@H]1CN(C)Cc1ccc(C(F)(F)F)cc1	none (no result: MITF act, Wnt act)
S=C(Nc1ccc(Cl)cc1Cl)NC1CCCCC1	MITF act 107.4, esBAF inh 84.3, miR-122 sensor 133.2 (no result: HIV Env fusion, Wnt act) | miR-27b select inactive
CC(=O)NC[C@H]1[C@@H](c2ccccc2)[C@@H](CO)N1C(=O)Cc1ccncc1	none (no result: MITF act, HIV Env fusion, Wnt act)
C[C@@H]1CN([C@@H](C)CO)C(=O)c2cc(NS(C)(=O)=O)ccc2O[C@H]1CN(C)S(=O)(=O)c1ccc(Cl)cc1	none (no result: MITF act, Wnt act)
COCC#Cc1cnc2c(c1)C(=O)N([C@H](C)CO)C[C@@H](C)[C@@H](CN(C)C(=O)c1ccc3c(c1)OCO3)O2	none (no result: MITF act, Wnt act)
COc1ccc(-c2cnc3c(c2)C(=O)N([C@H](C)CO)C[C@@H](C)[C@@H](CN(C)C(=O)C2CCCCC2)O3)cc1	none (no result: MITF act, HIV Env fusion, Wnt act)
Cc1ccn2cc(C(=O)Nc3nnc(C)s3)nc2c1	MITF act inconclusive, esBAF inh 54.7 | esBAF Ring1 qPCR inactive | Fgf4 repress inactive | Bmi1 derepress inactive | A549 cytotox inactive | HepG2 cytotox SP inactive | HEK293 tox SP inactive
O=S(=O)(c1ccc2c(c1)CCCN2)N1CCC[C@@H]2CCCC[C@H]21	none (no result: MITF act, esBAF inh, miR-122 sensor, HIV Env fusion, Wnt act) | miR-27b select inactive
Cc1noc(C)c1NC(=O)N(C)C[C@@H]1Oc2ccc(NS(=O)(=O)c3ccccc3)cc2C(=O)N([C@@H](C)CO)C[C@H]1C	none (no result: MITF act, Wnt act)
O=C(N/N=C/c1cc([N+](=O)[O-])ccc1N1CCCCCC1)c1ccccn1	none (no result: esBAF inh, miR-122 sensor)
CCn1cnc2cc(NCc3ccc(OC)cc3)ccc21	esBAF inh 56.3 (no result: Wnt act) | esBAF Ring1 qPCR inactive | Fgf4 repress inconclusive | Bmi1 derepress inactive | A549 cytotox inactive | HepG2 cytotox SP inactive | HEK293 tox SP inactive
COC(=O)c1cc(S(=O)(=O)Nc2cc(OC)cc(OC)c2)cn1C	miR-122 sensor 152.6 (no result: MITF act) | miR-27b select inactive
CSc1nnc(NC(=O)C23CC4CC(CC(C4)C2)C3)s1	esBAF inh 58.4 (no result: miR-122 sensor) | esBAF Ring1 qPCR inactive | Fgf4 repress inconclusive | Bmi1 derepress inactive | A549 cytotox inactive | HepG2 cytotox SP inactive | HEK293 tox SP inactive
CCn1cnc2cc(NCc3ccccc3Cl)ccc21	MITF act 86.8, esBAF inh 76.7 | esBAF Ring1 qPCR inactive | Fgf4 repress inactive | Bmi1 derepress inactive | A549 cytotox inactive | HepG2 cytotox SP inactive | HEK293 tox SP inactive
O=C/C=C/c1ccc2c(c1)OCO2	none (no result: MITF act, esBAF inh, miR-122 sensor, Wnt act)
Nc1ccc2nc(-c3ccccc3)[nH]c2c1	none (no result: MITF act)
CCCN1C[C@H](C)[C@H](OC)CN(C)C(=O)c2cc(NC(=O)c3cccc(F)c3)ccc2OC[C@@H]1C	none (no result: MITF act, HIV Env fusion, Wnt act)
Cc1cccc(-n2nnc(C(=O)Nc3ccc(F)cc3)c2N)c1	esBAF inh 62.3 (no result: MITF act, Wnt act) | esBAF Ring1 qPCR inactive | Fgf4 repress inactive | Bmi1 derepress inactive | A549 cytotox inactive | HepG2 cytotox SP inactive | HEK293 tox SP inactive
COc1ccc(C(C)(C)C)cc1S(=O)(=O)NCC1CCCO1 (stereo unspecified)	miR-122 sensor 170.2 (no result: MITF act) | miR-27b select inactive
COc1ccc(OCc2cc(C(=O)N(Cc3nccn3C)C(C)C)no2)c2ccccc12	esBAF inh 70.4 | esBAF Ring1 qPCR inactive | Fgf4 repress inactive | Bmi1 derepress inactive | A549 cytotox inactive | HepG2 cytotox SP inactive | HEK293 tox SP inactive
C[C@H]1CN([C@@H](C)CO)C(=O)c2cc(NS(=O)(=O)c3ccc(F)cc3)ccc2O[C@H]1CN(C)C	none (no result: MITF act, HIV Env fusion, Wnt act)
CCN(CC)C(=O)CN(c1cc2c(cc1OC)oc1ccccc12)S(=O)(=O)c1ccccc1	miR-122 sensor 99.5 (no result: HIV Env fusion, Wnt act) | miR-27b select inactive
Cc1ccc(S(=O)(=O)N(C)C[C@@H]2Oc3ncc(-c4ccncc4)cc3C(=O)N([C@H](C)CO)C[C@@H]2C)cc1	none (no result: MITF act, Wnt act)
Cc1cc(S(=O)(=O)NC2CCCCC2)c(C)s1	miR-122 sensor 260.2 (no result: MITF act, Wnt act) | miR-27b select inactive
COc1ccc(S(=O)(=O)Nc2cc(C)cc(C)n2)c2ccccc12	none (no result: HIV Env fusion, Wnt act)
